Laboratory results as given in PubChem BioAssay (NCATS).
Results filed as inconclusive are left out. Calls of active or inactive are those of the source. The call rests on the fitted dose curve; in most records, active means well fitted cell-killing curve with a large enough effect; inconclusive means small, poorly fitted or top-dose-only effect, or effect the other way; inactive means no such curve, though single readings can be large or run the other way.

experiment: Quantitative High-Throughput drug screen in 47 multiple myeloma cell lines against the NCATS MIPE library collection: MM1S_ATCC cell viability assay (AID 1918980); conditions: MM1S myeloma viability, CellTiter-Glo ATP luminescence, 48 h; series mostly up to 45.8 µM; further: nearly all actives have a fitted effect of over 45% in size
Outline: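 Cells were exposed to library compounds for 48 hours, after which ATP was measured by CellTiter-Glo. Signal was taken as median relative luminescence units.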
Potency means the concentration at half of the fitted maximal effect.

| Structure (SMILES) | Potency |
| --- | --- |
| O=C1C=CC[C@@H]2[C@H]3CCCN4CCC[C@@H](CN12)[C@@H]34 | 20.9 µM (active) |
| COc1ccc2c(c1)CN(C)CC2c1ccc(Cl)c(Cl)c1 (configuration not stated) | 0.0833 µM (active) |
| C[C@]12CC[C@@H]3[C@@H](CCC4=CC(=O)CC[C@@H]43)[C@@H]1CC[C@@H]2OC(=O)CCc1ccccc1 | inactive |
| CCOC(=O)c1c(C(C#N)=CN)c2ccc(Cl)c(Cl)c2n1C | 23.5 µM (active) |
| Cc1nc(-c2ccc(-c3ccc(C(=O)N4CCc5cc6c(cc54)C4(CCN(C)CC4)CO6)cc3)c(C)c2)no1 | inactive |
| CC(C)N[C@@H]1CCn2c(=O)[nH]c3cccc(c32)[C@@H]1O | 0.372 µM (active) |
| N=c1c2c(-c3ccccc3)c(-c3ccccc3)n(Cc3ccccc3)c2ncn1C1CCC(O)CC1 (configuration not stated) | 5.26 µM (active) |
| CSCC[C@@H](NC(=O)[C@@H](Cc1ccccc1)NC(=O)CNC(=O)CNC(=O)[C@@H](N)Cc1ccc(O)cc1)C(=O)O | inactive |
| Cc1c(N)nc([C@H](CC(N)=O)NC[C@@H](N)C(N)=O)nc1C(=O)N[C@H](C(=O)N[C@@H](C)[C@H](O)[C@@H](C)C(=O)N[C@@H](C(=O)NCCc1nc(-c2nc(C(=O)NCCC[S+](C)C)cs2)cs1)[C@@H](C)O)C(O[C@H]1O[C@H](CO)[C@H](O)[C@@H](O)[C@@H]1O[C@H]1O[C@H](CO)[C@@H](O)[C@H](OC(N)=O)[C@H]1O)c1cnc[nH]1 (some centres not stated) | 20.9 µM (active) |
| Cc1ccccc1-n1c(Cn2ncc3c(N)ncnc32)nc2cccc(C)c2c1=O | 0.118 µM (active) |
| O=C(N[C@H]1CN2CCC1CC2)c1ccc(Cl)cc1 | 2.96 µM (active) |
| CCNC(=O)CC1N=C(c2ccc(Cl)cc2)c2cc(OC)ccc2-n2c(C)nnc21 (configuration not stated) | 11.8 µM (active) |
| CCN1C[C@]2(OC(=O)c3ccccc3NC(C)=O)CC[C@H](OC)[C@@]34[C@H]5CC6[C@@H](OC)C[C@](O)(C(C[C@@H]23)[C@@H]14)[C@@]5(O)[C@@H]6OC | inactive |
| CC1(N2CCC(n3c([C@@H]4CCCNC4)nc4ccccc43)CC2)CCCCCCC1 | 4.69 µM (active) |
| O=[N+]([O-])c1ncc[nH]1 | inactive |
| CCCN1CCO[C@@H]2c3cc(O)ccc3OC[C@@H]21 | 14.8 µM (active) |
| CC(O)=C(C#N)C(=O)Nc1cc(Br)ccc1Br | 20.9 µM (active) |
| C[C@]12Cc3cn[nH]c3C[C@@H]1CC[C@@H]1[C@H]2CC[C@@]2(C)[C@H]1CC[C@]2(C)O | inactive |
| COC[C@H]1OC(=O)c2coc3c2[C@@]1(C)C1=C(C3=O)[C@@H]2CC[C@H](O)[C@@]2(C)C[C@@H]1OC(C)=O | 2.35 µM (active) |
| COc1ccc(C(=O)c2c(C)n(CCN3CCOCC3)c3cc(I)ccc23)cc1 | inactive |
| O=C(NCC1CCOCC1)c1cnc(Nc2ccc(Cl)cc2Cl)nc1C(F)(F)F | 3.32 µM (active) |
| O=C(Nc1ccncc1)C(=O)c1cn(Cc2ccc(Cl)cc2)c2ccccc12 | 0.264 µM (active) |
